Rv3671c inh: Rv3671c (M. tuberculosis) protease inhibition; inhibition, % at 5.96 µM; P9WHR9; 320,000 compounds, 0.048% hits; AID 2606; in the data active = inhibition above about 38%;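 also: extracellular domain of Rv3671c used as enzyme; 0% = enzyme with DMSO and 100% = no enzyme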
UGM FP inh: blocks M. tuberculosis UGM enzyme; P9WIQ1; purified UGM, fluorescence polarization probe displacement; inhibition, % at 10 µM; 320,000 compounds, 0.06% hits; in the data active = inhibition above about 10%, passing the limit was not always enough
FBA Mtb inh: Mtb fructose-bisphosphate aldolase inhibition | purified M. tuberculosis FBA, fluorescence read-out | inhibition, % at 1 µM | 360,000 compounds, 2.3% hits | AID 588726; in the data active = inhibition above about 27%;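 also: 0% = vehicle and 100% = reference inhibitor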
GDH-TPI counter: GDH-TPI coupled enzyme inhibition counter-screen. inhibition, % at 4.8 µM. 360,000 compounds, 1.2% hits. GDH-TPI coupled enzyme counterscreen, NADH absorbance; in the data active = inhibition above about 30%;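 also: 0% = DMSO wells and 100% = wells lacking the enzyme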
RecA intein inh: inhibitors of M. tuberculosis RecA intein splicing; inhibition, % (no concentration beside the values); P9WHJ3; cell-free RecA intein splicing, fluorescence; 290,000 compounds, 0.75% hits; in the data active = inhibition above about 30%;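 also: 0% = vehicle wells and 100% = reference inhibitor control wells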
Mtb betalactam: beta-lactam sensitization of Mtb H37Rv | 330,000 compounds, 0.27% hits | inhibition, % at 25 µM | M. tuberculosis H37Rv growth with meropenem, percent inhibition; call rule not given here;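 also: growth measured after seven days incubation then overnight dye step; 0% = bacteria only wells and 100% = bacteria with antibiotic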
Starred values were filed as active, the others as inactive; . = no result given; + = active, no number. This is a sample that favours compounds with a hit; in the whole collection about 4% have one here.

SMILES	Rv3671c inh	UGM FP inh	FBA Mtb inh	GDH-TPI counter	RecA intein inh	Mtb betalactam
CCC1([N+](=O)[O-])COC(c2ccc(OC)cc2)OC1 (stereo not given)	.	.	3.8	3.5	.	.
CN(C)/C=C/C(=O)c1cccc(C(F)(F)F)c1	-6.4	.	2.9	50.0*	-0.8	10.8
COc1cc(C2c3c([nH]c(=O)[nH]c3=O)Nc3ccc4ccccc4c32)ccc1O (stereo not given)	12.0	2.2	9.2	6.3	.	-0.8
Cc1nn(-c2ccc(F)cc2F)c(=O)c2noc(C)c12	5.8	1.5	0.8	1.5	-0.9	-13.1
O=C(c1ccccc1)C(O)C(c1ccccc1)N1CCOCC1 (stereo not given)	0.3	0.6	-0.1	-5.9	-2.9	-3.8
CCc1cc(=O)n2[nH]c(C)c(-c3ccc(OC)cc3)c2n1	7.1	-1.7	0.2	-0.5	-1.4	2.5
Cc1[nH]c2ccccc2c1/C=N/NC(=O)CNC(=O)c1ccc2c(c1)OCCO2	0.0	-1.1	3.6	31.7*	-0.1	2.9
N=c1c(C(=O)NCC2CCCO2)cc2c(=O)n3ccccc3nc2n1C1CCCC1 (stereo not given)	4.5	1.9	+	-0.8	1.9	-0.1
Cc1cc(=O)oc2cc(NC(=O)CCC(=O)O)ccc12	-2.7	-0.9	196.8*	8.8	0.5	-5.2
C/C=C/c1ccc2c(c1)O[C@H](CN(C)C(=O)NC1CCCC1)[C@H](C)CN([C@H](C)CO)S2(=O)=O	.	.	1.5	0.0	.	.
CC(Oc1cc2oc(=O)c3c(c2cc1Cl)CCC3)C(=O)NCCN1CCOCC1 (stereo not given)	-3.7	-0.1	12.5	24.4	-1.6	4.9
O=C(N/N=C/c1ccc(N2CCOCC2)cc1)c1ccccn1	-7.7	0.2	2.6	67.1*	-0.3	99.0
CCCC(=O)Nc1nnc(SCC(=O)Nc2ccc(OCC)cc2)s1	.	.	0.2	1.8	.	.
COc1ccc2c(c1)c1ncn(CCN3CCNCC3)c(=O)c1n2C	3.3	-0.6	129.5*	1.3	-4.4	-5.6
CCOC(=O)/C(C#N)=C1/C=CN(c2ccc(C)cc2)C=N1	-6.3	-0.4	-6.0	43.3*	-0.4	3.3
Cc1noc(C)c1COC(=O)c1cc2c3ccccc3n(C)c2s1	-24.3	3.8	4.8	39.5*	.	10.6
Oc1ccc(C=NNC(=S)Nc2cccnc2)nc1	.	.	5.3	50.0*	.	.
CCc1ccc(CN2CCCC(C(=O)Nc3ccc(-c4cscn4)cc3)C2)o1 (stereo not given)	-11.7	0.7	-3.3	-10.9	-3.4	95.3
O=C(Nc1cccc(/C=C/c2nc3ccccc3c(=O)[nH]2)c1)c1ccccc1Cl	-103.8	-1.2	-1.6	49.4*	1.5	60.3
CC1=Nc2ccccc2/C1=C\c1nc(-c2ccccc2)oc1O	-23.6	3.2	-22.0	0.6	0.8	52.9
CC1CN(c2oc(-c3cccs3)nc2C#N)CC(C)O1 (stereo not given)	4.5	-1.9	+	20.3	0.4	2.4
N#CCN1CCC/C1=C\[N+](=O)[O-]	4.9	-1.1	-4.3	31.8*	-0.2	-1.4
CCCS(=O)(=O)NC(=O)C1(C)CCCN(C(=O)c2c(F)ccc(C)c2F)C1 (stereo not given)	.	.	2.5	-13.4	.	.
CN(C)CCCNC(=O)/C(=C\c1ccc(-c2cccc([N+](=O)[O-])c2)o1)NC(=O)c1ccccc1	-5.6	0.9	-3.2	35.3*	-0.5	-3.0
Cc1ccc2c(c1)Oc1ccc(NC(=O)CCl)cc1C(=O)N2	-7.2	2.3	-0.4	6.2	60.3*	96.7
SMILES	Rv3671c inh	UGM FP inh	FBA Mtb inh	GDH-TPI counter	RecA intein inh	Mtb betalactam
COCCCN=Cc1c(O)[nH]c(=S)[nH]c1=O	3.6	1.5	-0.3	32.7*	-1.7	3.5
CCC(C(=O)N1CCc2cc(OC)c(OC)cc2C1)c1ccccc1 (stereo not given)	1.3	0.2	2.1	8.6	5.8	4.5
N=C1/C(=C/c2ccc(-c3cccc(C(=O)O)c3)o2)C(=O)N=C2SC(CC(=O)N3CCOCC3)=NN12	-6.7	5.7	-6.7	7.9	-3.7	3.2
NC(=O)C1CCN(C(=O)COc2ccc3c(c2)oc(=O)c2ccccc23)CC1	6.6	5.1	112.3*	7.8	0.2	-11.5
Oc1cc(O)c2c(c1)O[C@H](c1ccc(O)c(O)c1)[C@@H](O)C2	-1.0	0.2	5.9	1.4	59.2*	0.5
O=C(/C=C/c1ccccc1Cl)Nc1cccnc1	0.5	1.6	-1.8	6.4	0.3	-5.8
COc1ccc(-n2cnnc2SCC(=O)NC2CCCCC2)cc1	6.0	-5.4	3.6	2.5	.	-4.4

Compound activity as filed in PubChem BioAssay.
